# Calls of active or inactive are those of the source. How the source made its calls: active means hit-call score of the fitted dose curve at least 0.9, where 1 is the maximum; inactive means score below 0.9.
# Assay: ATG_M_19_CIS: Attagene CIS-FACTORIAL HepG2 Assay for M19 Transcription Factor (Internal Marker) (AID 2282939)
# Conditions: HepG2 Attagene CIS-FACTORIAL M19 internal marker reporter; actives raise or lower the signal
# Method: ATG_CIS is a cell-based, multiplexed-readout assay that uses HepG2, a human liver cell line, with measurements taken at 24 hours after chemical dosing in a 24-well plate.ATG_M_19_CIS is one of 52 assay component(s) measured or calculated from the ATG_CIS assay. It is designed to make measurements of mRNA induction, a form of inducible reporter, as detected with fluorescence intensity signals by Reverse transcription polymerase chain reaction (RT-PCR) and Capillary electrophoresis technology.Data from the assay component ATG_M_19_CIS was analyzed into 1 assay endpoint. This assay endpoint, ATG_M_19_CIS, was analyzed with bidirectional fitting relative to DMSO as the negative control and baseline of activity. Using a type of inducible reporter, measures of mRNA for gain or loss-of-signal activity can be used to understand the background control at the transcription factor-level as they relate to the gene . Furthermore, this assay endpoint can be referred to as a secondary readout, because this assay has produced multiple assay endpoints where this one serves a background control function. To generalize the intended target to other relatable targets, this assay endpoint is annotated to the background measurement intended target family, where the subfamily is internal marker.
# Human liver HepG2 cells are transiently transfected with multiple reporter transcription units (MRTUs) in 6-well plates using FuGene 6 reagent (Roche; 3 ml FuGene/1 mg DNA). The MRTU constructs are regulated by a cis-regulating element (promoter). […] A major difference between the CIS and TRANS system is that in CIS activities of endogenous TFs are measured, whereas the TRANS assay evaluates changes in activities of exogenous, chimeric NR-Gal4 proteins. […] At the end of 24 hour incubation, total RNA was isolated using TriZol reagent (Invitrogen). The isolated RNA is then reverse-transcribed using oligo(dT) primer and Mo-MLV reverse transcriptase (Invitrogen) with DNAse I (Ambion) treatment for 30 min. The one-tenth of the produced cDNA was amplified by PCR using Taq DNA polymerase (Invitrogen) and two reporter sequence-specific primers. The PCR products were fluorescently labeled by primer extension with 6-arboxyfluorescein (6-FAM) 5'-labeled reporter sequence-specific primer (2 min at 95 C, 20 s at 68 C and 10 min at 72 C) and these products were digested with 5U of HpaI (New England Biolabs) for 2h at 37 C. The fragments were purified using Qiaquick PCR columns (Qiagen), analyzed on an ABI 3130xL genetic analyzer (Applied Biosystems) with peak positions identified by using a set of X-rhodamine (ROX)-labeled MapMarker1000 molecular weight standards (BioVentures). The raw capillary electrophoresis data was processed using Attagraph software (Attagene).
Compound,outcome,AC50
CCOP(=S)(OCC)SCn1nnc2ccccc2c1=O,inactive,–
Oc1ccccc1Br,inactive,–
CCOS(=O)(=O)OCC,inactive,–
CCCN(CCC)c1c([N+](=O)[O-])cc(C(C)C)cc1[N+](=O)[O-],inactive,–
CCCCN(CCCC)SN(C)C(=O)Oc1cccc2c1OC(C)(C)C2,inactive,–
N#Cc1ccc(O)cc1,inactive,–
FC(F)(F)C(F)(C(F)(F)F)C(F)(F)C(F)(F)CC1CO1 (stereo not given),inactive,–
COP(N)(=S)OC,inactive,–
CCOC(=O)c1ccccc1C(=O)OCC,inactive,–
CCCCc1ccccc1,inactive,–
CN(C)C(=O)Cl,inactive,–
O=P(Oc1ccccc1)(Oc1ccccc1)Oc1ccccc1,inactive,–
Cc1cc(C)c(C(=O)P(=O)(c2ccccc2)c2ccccc2)c(C)c1,–,61.5 µM (active)
COC(N)=O,inactive,–
Cc1ccc(O)cc1C,inactive,–
ClC(Cl)=C(c1ccc(Cl)cc1)c1ccccc1Cl,inactive,–
N#Cc1c(-c2ccc(Cl)cc2)[nH]c(C(F)(F)F)c1Br,inactive,–
CC(C)CBr,inactive,–
O=C(O)C(Cl)Cl,inactive,–
CCN(CC)c1ccccc1,inactive,–

Compound,outcome,AC50
CCC(C)(C)c1ccc(O)cc1,inactive,–
CC(C)(C)c1ccc(O)cc1,inactive,–
O=P1(N(CCCl)CCCl)NCCCO1 (stereo not given),inactive,–
CC(C)(C)OOC(C)(C)C,inactive,–
CC(Cl)(Cl)C(=O)O,inactive,–
CCCCCCCc1ccc(O)cc1,inactive,–
Cc1ccc2c(c1N)C(=O)c1ccccc1C2=O,inactive,–
O=C(O)C(F)(F)C(F)(F)C(=O)O,inactive,–
FC(F)(F)c1ccc(Cl)cc1,inactive,–
c1cc2c3c(cccc3c1)CC2,inactive,–
CCOP(=S)(OCC)SCS(=O)(=O)CC,inactive,–
C=C(C)C(=O)OCC1CO1 (stereo not given),inactive,–
Nc1ccc2ccccc2c1,inactive,–
O=NN1CCCC1,inactive,–
CCOP(=S)(OCC)SCSc1ccc(Cl)cc1,inactive,–
CCCCc1ccc(O)cc1,inactive,–
CC1(C)CN=C(NN=C(/C=C/c2ccc(C(F)(F)F)cc2)/C=C/c2ccc(C(F)(F)F)cc2)NC1,inactive,–
Clc1ccc(Oc2ccccc2)cc1,inactive,–
CCCCOCC1CO1 (stereo not given),inactive,–
CC(O)C(F)(F)C(F)(F)F (stereo not given),inactive,–
